Source: PubChem BioAssay (National Center for Advancing Translational Sciences (NCATS))
Hits are enriched below; roughly 2.4% of the tested compounds scored in any of these assays.
Pol beta inh = DNA polymerase beta (human) inhibition. P06746. Pol beta primer extension/strand displacement, fluorescence kinetic. Potency, µM (top dose mostly 114 µM), usual class: inhibitors. 340,000 tested, 1.3% active. AID 485314
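Pol beta (10 nM) was preincubated with compound for 15 min at room temperature. The reaction was then started with 50 nM substrate and read immediately and after a further 10 min at room temperature.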
FEN1 inhibitor = blocks human flap endonuclease 1 | P39748 | Recombinant FEN1 flap cleavage, fluorescence, 15 min | Potency, µM (series often up to 114 µM), hits mostly inhibitors | 390,000 tested, 0.35% active | AID 588795; note: nearly all actives have a fitted effect of over 65% in size
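Steps: FEN1 (10 nM) dispensed; compound added by pin tool; 15 min at room temperature; substrate added to 50 nM final; reads at 0 min and 15 min; data normalized and fitted (four-parameter Hill).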
POLH inh = inhibitors of human DNA polymerase eta. 390,000 tested, 1.2% active. recombinant Pol eta, fluorescent DNA replication assay. Potency, µM (series often up to 114 µM), hits mostly inhibitors
Target sequence (Q9Y253 whole entry, looked up): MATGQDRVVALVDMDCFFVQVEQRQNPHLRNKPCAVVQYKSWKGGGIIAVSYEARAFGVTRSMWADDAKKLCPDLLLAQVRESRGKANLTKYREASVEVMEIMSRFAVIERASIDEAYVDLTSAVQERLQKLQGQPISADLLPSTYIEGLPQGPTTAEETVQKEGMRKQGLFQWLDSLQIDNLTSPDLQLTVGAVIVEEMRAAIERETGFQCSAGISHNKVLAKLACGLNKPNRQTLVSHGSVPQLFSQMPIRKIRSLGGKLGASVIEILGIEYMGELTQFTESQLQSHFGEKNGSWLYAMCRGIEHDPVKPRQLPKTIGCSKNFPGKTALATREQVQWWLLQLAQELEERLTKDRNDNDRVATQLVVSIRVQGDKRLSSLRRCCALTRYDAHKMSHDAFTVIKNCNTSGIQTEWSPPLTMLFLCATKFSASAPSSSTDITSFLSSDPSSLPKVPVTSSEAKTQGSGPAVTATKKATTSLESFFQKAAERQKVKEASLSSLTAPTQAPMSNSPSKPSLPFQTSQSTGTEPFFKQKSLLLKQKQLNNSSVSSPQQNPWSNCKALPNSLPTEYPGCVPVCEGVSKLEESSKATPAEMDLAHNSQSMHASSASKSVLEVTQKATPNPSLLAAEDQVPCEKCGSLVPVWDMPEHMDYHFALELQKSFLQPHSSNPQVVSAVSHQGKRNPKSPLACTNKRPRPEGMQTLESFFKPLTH
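Pol eta at 10 nM preincubated with compounds 15 min at room temperature; reaction started with fluorescent substrate (50 nM final) and read kinetically at 0 and 10 min.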
WRN inhibitor = blocks human WRN helicase; 360,000 tested, 0.46% active; Potency, µM (top dose mostly 114 µM), actives largely listed as inhibitors; Q14191; AID 651768; WRN helicase unwinding, fluorescent forked duplex, kinetic; note: nearly all actives have a fitted effect of over 55% in size
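Enzyme (20 nM final) and test compound sit together 15 min at room temperature before substrate addition. Substrate is a single-forked duplex oligonucleotide (100 nM) labelled with fluorophore and quencher, with 2 mM ATP; helicase unwinding raises red fluorescence, read kinetically.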
POLK inh = blocks human DNA polymerase kappa activity. Q9UBT6. purified Pol kappa, fluorescent DNA synthesis assay, 10 min. Potency, µM (series often up to 107 µM), actives largely listed as inhibitors. 400,000 tested, 0.53% active
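Inhibition of 10 nM Pol kappa is measured by a fluorescent read-out at 0 and 10 min following addition of 50 nM substrate (final), with a 15-min room-temperature compound preincubation.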
POLI inh = inhibitors of human DNA polymerase iota. Q9UNA4. Pol iota fluorescent replication assay, 10 min. Potency, µM (highest dose often 115 µM), hits mostly inhibitors. 390,000 tested, 1% active. AID 588590
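Fluorescent replication assay read twice, at 0 min and 10 min after adding 50 nM (final) substrate. Enzyme (10 nM) and compounds were first incubated 15 min at room temperature; enzyme-free buffer wells were negative controls.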
Numbers stand for hits; - = inactive; ? = inconclusive; . = no result given; [ ] = another dose, or the depositor's remark. Calls come from the whole dose curve; as a rule, active = well fitted curve in the direction sought with a large enough effect; inconclusive = small, poorly fitted or top-dose-only effect, or another doubt; inactive = no such curve, though single readings can be large; an effect the other way counts as inactive or inconclusive.

SMILES	Pol beta inh	FEN1 inhibitor	POLH inh	WRN inhibitor	POLK inh	POLI inh
CNC(=O)C1CC(=O)N(CCc2ccccc2)C(=Nc2ccc(OC)cc2)S1 (configuration not stated)	-	-	-	-	-	-
CCO/C=C1\SC(=S)N(c2ccc(Cl)cc2)C1=O	?	-	-	?	-	25.1µM
N#C/C(=C\c1ccc(Sc2ccc(Cl)cc2)o1)c1nc2ccccc2[nH]1	16µM	?	?	-	-	?
O=C(COC(=O)/C=C/c1ccc(Br)o1)NC1CCCCC1	.	-	?	-	79.4µM	22.4µM
Cc1ccc(NC(=O)Nc2nnc(-c3ccncc3)s2)cc1C	-	-	89µM	-[11.6 µM]	?	22µM
Cc1nn(CC(=O)NCc2cccc(F)c2)c(=O)c2cccn12	-	-	-	-[11.6 µM]	89µM	?
CCN(c1ccccc1)S(=O)(=O)c1ccc2[nH]cc(C(=O)NCc3ccc(C)cc3)c(=O)c2c1	?	-	?	.	-	89µM
Cc1cccc(N2CCN(C(=O)CCS(=O)(=O)c3ccc(Br)cc3)CC2C)c1 (configuration not stated)	25.1µM	-	?	?	89.1µM	44.7µM
O=c1c2ccccc2nc2c3ccccc3c(NCc3cccnc3)nn12	-	-	-	-	-	-
CC1CCC(C(=O)NNC(=O)c2cc(-c3ccco3)[nH]n2)CC1 (configuration not stated)	-	-	-	-	-	-
Cc1ccc2c(C(=O)CNc3nc(C)c(C)s3)c(C)[nH]c2c1	.	-	.	.	-	-
N/C(=N\c1nc(CSc2nnnn2-c2ccccc2)cc(=O)[nH]1)Nc1ccccc1	-	.	.	.	.	.
O=C(Cn1ncc(Cl)c(Cl)c1=O)NC1CCS(=O)(=O)C1 (configuration not stated)	?	-	?	-[11.6 µM]	?	14µM
CCc1nnc(N/N=C/c2ccc(-c3ccc([N+](=O)[O-])cc3)o2)n1N	-	-	-	-[11.6 µM]	-	32µM
COc1ccccc1C1c2ccc3ccccc3c2Oc2ncn(CCN(C)C)c(=N)c21 (configuration not stated)	-	-	-	-	-	-
CCC(CO)Oc1cc(NC(=O)c2ccc(N)cc2)c2ncn(C(C)C)c2c1 (configuration not stated)	.	-	89µM	-	-	?
CCOc1ccc2nc(SCC(=O)c3ccc(C)s3)sc2c1	-	-	-	-	-	-
O=C(CS(=O)c1ccc(C(F)(F)F)cc1[N+](=O)[O-])Oc1ccccc1 (configuration not stated)	-	-	-	-	-	?
COc1cccc(CCNc2ncnc3c2nnn3C)c1	-	-	-	.	-	-
CC(C)(C)n1ncc2c(=O)n(Cc3cc(F)ccc3Cl)cnc21	.	-	.	.	-	?
Cc1cccc(NC(=O)C(=O)c2cc(C)n(-c3ccccc3)c2C)c1C	-	-	-	.	-	-
O=C(Nc1cc(Cl)ccc1Cl)c1cc([N+](=O)[O-])cc(Br)c1O	.	50µM	.	.	-	?
Cc1ccc(Sc2ccc(N3CCCC(C(=O)Nc4ccc(F)cc4)C3)nn2)cc1 (configuration not stated)	-	-	-	.	-	-
CCc1ccc(/C=C2/SC(N3CCOCC3)=NC2=O)cc1	-	-	-	-	-	-
COC(=O)c1ccc(/C=C2\CCn3c2nc2cc(C(=O)O)ccc2c3=O)cc1	-	-	-	-	-	?
SMILES	Pol beta inh	FEN1 inhibitor	POLH inh	WRN inhibitor	POLK inh	POLI inh
O=C(N/N=C/C=C/c1ccco1)c1cccnc1	-	-	?	-	-	32µM
Cc1cc(-c2ccc(S(=O)(=O)Nc3ccc(Cl)cc3C)cc2)on1	-	-	-	.	-	-
CC(C)c1ccc(/C=N/NC(=O)c2cc(-c3cccc([N+](=O)[O-])c3)n[nH]2)cc1	22µM	-	?	-	-	?
CC[C@]12c3[nH]c4cc(-c5ccco5)ccc4c3CCN1C(=O)[C@@H](CC(=O)NCCC1=CCCCC1)C[C@@H]2C(=O)N1CCN(C(=O)c2ccco2)CC1	.	-	-	-[11.6 µM]	28µM	7.9µM
CCOc1ccc2nc3ccc4[nH]onc4c3c2c1	.	-	-	-	-	-
C=CCn1c(=O)[nH]c2cc(C(=O)N3CCN(c4cc(C)ccc4C)CC3)ccc2c1=O	-	-	-	-	-	-
CCCCCCCCCCCCCCCCCCc1ccc(C(=O)/C=C\C(=O)O)cc1	.	.	.	.	12.6µM	.
CCCCCCCCN1[C@@H](CC(=O)OC)c2ccc(/C=C/C(=O)OC)cc2S1(=O)=O	.	-	.	.	-	?
CN=c1sc2c(n1C)C(=O)c1ccccc1C2=O	.	-	79µM	-	-	?
O=C(CCCN1C(=O)/C(=C\c2cccs2)SC1=S)Nc1ccccc1O	.	.	-	-	.	.
O=C(CCCN1C(=O)/C(=C/c2ccccc2)SC1=S)Nc1ccc(C(=O)O)c(O)c1	-	-	-	-	-	-
C=C1C(C2(C)C=CC(=O)C(C)(C)C2CC(=O)OC)CC[C@@]2(C)C(c3ccoc3)OC(=O)C3OC132 (some centres not stated)	.	.	.	.	-	.
CCc1ccc(NC(=O)CC2C(=O)N(c3ccc(Cl)cc3)C(=O)N2C2CCCC2)cc1 (configuration not stated)	-	40µM	-	.	?	89µM
CCOC(=O)c1cnn2c(N)c(C#N)nnc12	-	-	?	-	-	89µM
COC(=O)C1=C(C)N(CCCC(=O)O)C(=O)NC1c1ccc(C#N)cc1 (configuration not stated)	.	-	-	-[11.6 µM]	-	14µM
CCN(N=O)c1ccc(/C=C2\C=Cc3ccccc32)cc1	.	?	.	.	-	-
